{"source": "the supplement of paper PMC12494721", "details_in_all_cases": "20 µM; incubation time: 27 h, anaerobic, 37 °C", "key": {"[1]": {"system": "Clostridium sporogenes DSM 1664", "experiment": "growth (OD595) fold change vs plate DMSO controls (fold change (ratio)); higher = more growth", "procedure,_shortened": "(§1)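 The measure reported is growth, taken as fold change against the median of DMSO controls on the same plate. Anaerobic mGAM cultures in 96-well plates (27 h, 37 °C) were read at 595 nm, blank-subtracted, corrected for compound background using 20 µM compound solutions in water, and multiplied by a calibration factor of 5 to give OD. Any fold change above 1.5 became NA, and 2 biological replicates were averaged.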"}, "Escherichia coli IAI1 [2]": {"system": "Escherichia coli IAI1", "experiment": "growth (OD595) fold change vs plate DMSO controls (fold change (ratio)); higher = more growth", "procedure,_shortened": "as §1"}, "[3]": {"system": "Klebsiella aerogenes DSM 30053", "experiment": "growth (OD595) fold change vs plate DMSO controls (fold change (ratio)); higher = more growth", "procedure,_shortened": "as §1"}, "[4]": {"system": "Ruminococcus gnavus DSM 108212", "experiment": "growth (OD595) fold change vs plate DMSO controls (fold change (ratio)); higher = more growth", "procedure,_shortened": "as §1"}, "[5]": {"system": "Klebsiella aerogenes DSM 30053", "experiment": "fold change of Histamine concentration vs plate DMSO controls (fold change (ratio)); higher = more amine produced, active = hit call of the paper (significant change in both replicates, either direction)", "procedure,_shortened": "(§2)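 Anaerobic mGAM cultures of four gut bacterial strains were grown at 37 °C for 27 h in 80 µL wells, starting at OD 0.1 before 1:1 dilution. Compounds were at 20 µM final (sweeteners 50 µM). Whole cultures were extracted with cold acetonitrile/methanol containing 0.1% formic acid and centrifuged. Amines were quantified by LC–triple-quadrupole MS (dynamic MRM) against external calibration curves and drift-corrected within batch. Each value is the fold change versus plate DMSO controls, averaged over 2 biological replicates.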"}, "[6]": {"system": "Clostridium sporogenes DSM 1664", "experiment": "fold change of Tryptamine concentration vs plate DMSO controls (fold change (ratio)); higher = more amine produced, active = hit call of the paper (significant change in both replicates, either direction)", "procedure,_shortened": "as §2"}, "[7]": {"system": "Ruminococcus gnavus DSM 108212", "experiment": "fold change of Tryptamine concentration vs plate DMSO controls (fold change (ratio)); higher = more amine produced, active = hit call of the paper (significant change in both replicates, either direction)", "procedure,_shortened": "as §2"}, "Escherichia coli IAI1 [8]": {"system": "Escherichia coli IAI1", "experiment": "fold change of Putrescine concentration vs plate DMSO controls (fold change (ratio)); higher = more amine produced, active = hit call of the paper (significant change in both replicates, either direction)", "procedure,_shortened": "as §2"}, "[9]": {"system": "Klebsiella aerogenes DSM 30053", "experiment": "fold change of Putrescine concentration vs plate DMSO controls (fold change (ratio)); higher = more amine produced, active = hit call of the paper (significant change in both replicates, either direction)", "procedure,_shortened": "as §2"}, "Escherichia coli IAI1 [10]": {"system": "Escherichia coli IAI1", "experiment": "fold change of Cadaverine concentration vs plate DMSO controls (fold change (ratio)); higher = more amine produced, active = hit call of the paper (significant change in both replicates, either direction)", "procedure,_shortened": "as §2"}, "[11]": {"system": "Klebsiella aerogenes DSM 30053", "experiment": "fold change of Cadaverine concentration vs plate DMSO controls (fold change (ratio)); higher = more amine produced, active = hit call of the paper (significant change in both replicates, either direction)", "procedure,_shortened": "as §2"}, "[12]": {"system": "Ruminococcus gnavus DSM 108212", "experiment": "fold change of 2-Phenylethylamine concentration vs plate DMSO controls (fold change (ratio)); higher = more amine produced, active = hit call of the paper (significant change in both replicates, either direction)", "procedure,_shortened": "as §2"}}, "note": "Where a name gives a salt, the structure may show the parent alone.", "data": [{"molecule": "Clc1ccc(C(OCCN2CCCCC2)c2ccccc2)cc1", "note": "(centres undefined) [Cloperastine hydrochloride]", "values": [{"measurement": "growth", "setting": "[1]", "result": 1.14}, {"measurement": "growth", "setting": "Escherichia coli IAI1 [2]", "result": 1.07}, {"measurement": "growth", "setting": "[3]", "result": 1.06}, {"measurement": "growth", "setting": "[4]", "result": 0.788}, {"measurement": "fold change of Histamine concentration", "setting": "[5]", "result": "0.884 (inactive)"}, {"measurement": "fold change of Tryptamine concentration", "setting": "[6]", "result": "1.01 (inactive)"}, {"measurement": "fold change of Tryptamine concentration", "setting": "[7]", "result": "0.88 (inactive)"}, {"measurement": "fold change of Putrescine concentration", "setting": "Escherichia coli IAI1 [8]", "result": "1.06 (inactive)"}, {"measurement": "fold change of Putrescine concentration", "setting": "[9]", "result": "0.988 (inactive)"}, {"measurement": "fold change of Cadaverine concentration", "setting": "Escherichia coli IAI1 [10]", "result": "0.958 (inactive)"}, {"measurement": "fold change of Cadaverine concentration", "setting": "[11]", "result": "1.03 (inactive)"}, {"measurement": "fold change of 2-Phenylethylamine concentration", "setting": "[12]", "result": "1 (inactive)"}]}, {"molecule": "Cc1cccc2sc3nncn3c12", "values": [{"measurement": "growth", "setting": "[1]", "result": 0.977}, {"measurement": "growth", "setting": "Escherichia coli IAI1 [2]", "result": 1}, {"measurement": "growth", "setting": "[3]", "result": 0.981}, {"measurement": "growth", "setting": "[4]", "result": 1}, {"measurement": "fold change of Histamine concentration", "setting": "[5]", "result": "0.973 (inactive)"}, {"measurement": "fold change of Tryptamine concentration", "setting": "[6]", "result": "0.982 (inactive)"}, {"measurement": "fold change of Tryptamine concentration", "setting": "[7]", "result": "0.98 (inactive)"}, {"measurement": "fold change of Putrescine concentration", "setting": "Escherichia coli IAI1 [8]", "result": "0.99 (inactive)"}, {"measurement": "fold change of Putrescine concentration", "setting": "[9]", "result": "0.997 (inactive)"}, {"measurement": "fold change of Cadaverine concentration", "setting": "Escherichia coli IAI1 [10]", "result": "1.03 (inactive)"}, {"measurement": "fold change of Cadaverine concentration", "setting": "[11]", "result": "0.995 (inactive)"}, {"measurement": "fold change of 2-Phenylethylamine concentration", "setting": "[12]", "result": "0.992 (inactive)"}]}, {"molecule": "CCOC(=O)c1cncn1[C@H](C)c1ccccc1", "note": "[Etomidate]", "values": [{"measurement": "growth", "setting": "Escherichia coli IAI1 [2]", "result": 1.22}, {"measurement": "growth", "setting": "[3]", "result": 0.988}, {"measurement": "growth", "setting": "[4]", "result": 0.931}, {"measurement": "fold change of Histamine concentration", "setting": "[5]", "result": "0.992 (inactive)"}, {"measurement": "fold change of Tryptamine concentration", "setting": "[7]", "result": "1.06 (inactive)"}, {"measurement": "fold change of Putrescine concentration", "setting": "Escherichia coli IAI1 [8]", "result": "0.985 (inactive)"}, {"measurement": "fold change of Putrescine concentration", "setting": "[9]", "result": "1.07 (inactive)"}, {"measurement": "fold change of Cadaverine concentration", "setting": "Escherichia coli IAI1 [10]", "result": "0.973 (inactive)"}, {"measurement": "fold change of Cadaverine concentration", "setting": "[11]", "result": "1.07 (inactive)"}, {"measurement": "fold change of 2-Phenylethylamine concentration", "setting": "[12]", "result": "1.19 (inactive)"}]}, {"molecule": "COc1ccc(CCN2CCC(Nc3nc4ccccc4n3Cc3ccc(F)cc3)CC2)cc1", "note": "[Astemizole]", "values": [{"measurement": "growth", "setting": "[1]", "result": 1.26}, {"measurement": "growth", "setting": "Escherichia coli IAI1 [2]", "result": 1.02}, {"measurement": "growth", "setting": "[3]", "result": 1.01}, {"measurement": "fold change of Histamine concentration", "setting": "[5]", "result": "0.968 (inactive)"}, {"measurement": "fold change of Tryptamine concentration", "setting": "[6]", "result": "1.02 (inactive)"}, {"measurement": "fold change of Tryptamine concentration", "setting": "[7]", "result": "0.838 (inactive)"}, {"measurement": "fold change of Putrescine concentration", "setting": "Escherichia coli IAI1 [8]", "result": "1.01 (inactive)"}, {"measurement": "fold change of Putrescine concentration", "setting": "[9]", "result": "0.988 (inactive)"}, {"measurement": "fold change of Cadaverine concentration", "setting": "Escherichia coli IAI1 [10]", "result": "1.05 (inactive)"}, {"measurement": "fold change of Cadaverine concentration", "setting": "[11]", "result": "0.994 (inactive)"}, {"measurement": "fold change of 2-Phenylethylamine concentration", "setting": "[12]", "result": "0.796 (inactive)"}]}, {"molecule": "CC[N+]1(C)CCCC(OC(=O)C(O)(c2ccccc2)c2ccccc2)C1", "note": "(centres undefined) [Pipenzolate bromide]", "values": [{"measurement": "growth", "setting": "[1]", "result": 0.938}, {"measurement": "growth", "setting": "Escherichia coli IAI1 [2]", "result": 0.997}, {"measurement": "growth", "setting": "[3]", "result": 0.994}, {"measurement": "growth", "setting": "[4]", "result": 1.05}, {"measurement": "fold change of Histamine concentration", "setting": "[5]", "result": "0.982 (inactive)"}, {"measurement": "fold change of Tryptamine concentration", "setting": "[6]", "result": "0.957 (inactive)"}, {"measurement": "fold change of Tryptamine concentration", "setting": "[7]", "result": "0.956 (inactive)"}, {"measurement": "fold change of Putrescine concentration", "setting": "Escherichia coli IAI1 [8]", "result": "1.06 (inactive)"}, {"measurement": "fold change of Putrescine concentration", "setting": "[9]", "result": "1 (inactive)"}, {"measurement": "fold change of Cadaverine concentration", "setting": "Escherichia coli IAI1 [10]", "result": "0.988 (inactive)"}, {"measurement": "fold change of Cadaverine concentration", "setting": "[11]", "result": "1.01 (inactive)"}, {"measurement": "fold change of 2-Phenylethylamine concentration", "setting": "[12]", "result": "0.926 (inactive)"}]}, {"molecule": "CC(=O)OCC(=O)[C@H]1CC[C@H]2[C@@H]3CC[C@H]4C[C@H](O)CC[C@]4(C)[C@H]3C(=O)C[C@]12C", "note": "[Alfadolone acetate]", "values": [{"measurement": "growth", "setting": "[1]", "result": 0.985}, {"measurement": "growth", "setting": "Escherichia coli IAI1 [2]", "result": 1.26}, {"measurement": "growth", "setting": "[3]", "result": 0.997}, {"measurement": "growth", "setting": "[4]", "result": 1.11}, {"measurement": "fold change of Histamine concentration", "setting": "[5]", "result": "1.03 (inactive)"}, {"measurement": "fold change of Tryptamine concentration", "setting": "[6]", "result": "1.04 (inactive)"}, {"measurement": "fold change of Tryptamine concentration", "setting": "[7]", "result": "1.02 (inactive)"}, {"measurement": "fold change of Putrescine concentration", "setting": "Escherichia coli IAI1 [8]", "result": "1.22 (inactive)"}, {"measurement": "fold change of Putrescine concentration", "setting": "[9]", "result": "0.981 (inactive)"}, {"measurement": "fold change of Cadaverine concentration", "setting": "Escherichia coli IAI1 [10]", "result": "1.03 (inactive)"}, {"measurement": "fold change of Cadaverine concentration", "setting": "[11]", "result": "0.977 (inactive)"}, {"measurement": "fold change of 2-Phenylethylamine concentration", "setting": "[12]", "result": "1.01 (inactive)"}]}, {"molecule": "CN1[C@@H]2CC[C@H]1C[C@@H](OC(=O)[C@H](CO)c1ccccc1)C2", "note": "[(L) Hyoscyamine]", "values": [{"measurement": "growth", "setting": "Escherichia coli IAI1 [2]", "result": 1.03}, {"measurement": "growth", "setting": "[3]", "result": 1.06}, {"measurement": "growth", "setting": "[4]", "result": 1.08}, {"measurement": "fold change of Histamine concentration", "setting": "[5]", "result": "0.941 (inactive)"}, {"measurement": "fold change of Tryptamine concentration", "setting": "[7]", "result": "1.13 (inactive)"}, {"measurement": "fold change of Putrescine concentration", "setting": "Escherichia coli IAI1 [8]", "result": "0.992 (inactive)"}, {"measurement": "fold change of Putrescine concentration", "setting": "[9]", "result": "0.94 (inactive)"}, {"measurement": "fold change of Cadaverine concentration", "setting": "Escherichia coli IAI1 [10]", "result": "0.923 (inactive)"}, {"measurement": "fold change of Cadaverine concentration", "setting": "[11]", "result": "1.02 (inactive)"}, {"measurement": "fold change of 2-Phenylethylamine concentration", "setting": "[12]", "result": "1.11 (inactive)"}]}]}
